Assay outcomes deposited in PubChem by National Center for Advancing Translational Sciences (NCATS).
Pf growth 96h: Primary qHTS for delayed death inhibitors of the malarial parasite plastid, 96 hour incubation. P. falciparum luciferase reporter growth, 96 h. actives 6.9% (n = 320,000). Potency, µM (highest dose often 28.7 µM), without a hit: at the top dose activity change, negative = inhibition, hits mostly inhibitors; also: potency is read from the fitted curve at half-maximal effect; % is scaled to controls: 0 for no effect and ±100 for the full control effect
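P. falciparum expressing integrated firefly luciferase, in erythrocytes at 2% hematocrit, 0.05% parasitemia, incubated with compounds 96 h at 37 C, 5% CO2. Growth inhibition read as loss of luminescence; two-generation exposure targets delayed-death apicoplast inhibitors.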
CHX counter: Cycloheximide Counterscreen for Small Molecule Inhibitors of Shiga Toxin; actives 12% (n = 300,000); max response, %; cell reporter, cycloheximide protein synthesis inhibition counterscreen; in the data active = max response mostly above about 13%, no sharp cut-off; inactive = mostly below about 14%; also: read at 38.3 µM for the half of the compounds with a filed dose; 0% is about no effect
SARS PLP yeast: qHTS of Yeast-based Assay for SARS-CoV PLP. actives 0.19% (n = 330,000). AID 485353, 2010. S. cerevisiae expressing SARS-CoV PLpro, growth rescue. Potency, µM (highest dose often 32.9 µM), for inactives: top-dose activity, positive = growth rescue, usual class: activators; calls by dose curve; also: potency is read from the fitted curve at half-maximal effect; 0% is about no effect; nearly all actives have a fitted effect of over 55% in size
Pf growth 48h: Primary qHTS for delayed death inhibitors of the malarial parasite plastid, 48 hour incubation. P. falciparum luciferase growth in erythrocytes, 48 h. Potency, µM (doses to about 28.7 µM), for inactives: at the highest dose activity change, negative = inhibition, usual class: inhibitors. actives 5.9% (n = 310,000). AID 504832, 2011; also: potency is read from the fitted curve at half-maximal effect; % is scaled to controls: 0 for no effect and ±100 for the full control effect
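Cell-based growth assay: transgenic P. falciparum expressing firefly luciferase, cultured in red cells within RPMI 1640 containing 0.5% w/v Albumax, 24 mM bicarbonate and gentamycin. A drop in luciferase activity indicates inhibition.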
NS1 inh: qHTS Assay for Inhibitors of Influenza NS1 Protein Function; Potency, µM (series often up to 46.1 µM), without a hit: top-dose activity, positive = more growth; actives 0.4% (n = 270,000); AID 2326, 2010; calls by dose curve; also: potency is read from the fitted curve at half-maximal effect; actives are rising curves; nearly all actives have a fitted effect of over 50% in size
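OD600 was taken as the measure of yeast growth restored by compound in an NS1-expressing S. cerevisiae strain. Cells had been washed out of glucose medium and diluted 1:100 into galactose -URA medium, pH 6.0.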
Shiga toxin inh: A qHTS for Small Molecule Inhibitors of Shiga Toxin; Vero cells, Shiga toxin protein synthesis inhibition reporter; inhibition, % at 38.7 µM; actives 9.2% (n = 290,000); in the data active = inhibition mostly above about 28%, no sharp cut-off; inactive = mostly below about 43%; also: 0% is about no effect
An asterisk follows results filed as active; u = inconclusive; x = no result given. An excerpt weighted towards active compounds, which were near 21% of everything screened. Unless noted, calls follow the shape of the dose curve; as a rule, active = well fitted inhibition curve with a large enough effect; inconclusive = small, poorly fitted or top-dose-only effect, or another doubt; inactive = no such curve, though single readings can be large or run the other way.

SMILES | Pf growth 96h | CHX counter | SARS PLP yeast | Pf growth 48h | NS1 inh | Shiga toxin inh
CC(CC(=O)N(C)C1CCCCC1)S(=O)(=O)c1ccc2c(c1)NC(=O)CO2 (stereo not given) | 7.38µM* | 9.4 | -5.5% | 12.7% | -2.1% | 10.9
CCOC(=O)[C@H]1[C@H]2COc3ccccc3[C@@H]2N2C(=O)c3cc(OC)c(OC)cc3NC(=O)[C@@]12C | u | x | -2.9% | u | x | x
COc1cccc(C(=O)Nc2nnc(C3CCCO3)s2)c1 (stereo not given) | 87.1% | 25.3* | 0.2% | x | -15.0% | 59.4*
Cc1ccccc1NC(=S)NC(NC(=O)c1ccco1)C(Cl)(Cl)Cl (stereo not given) | 9.28µM* | 9.7 | -10.5% | u | 6.3% | 9.8
CC(=O)Nc1ccc(SCC(=O)c2cc(C)n(-c3ccccc3F)c2C)cc1 | -22.9% | 73.9* | -10.6% | 34.3% | -10.4% | 125.4*
O=C(CSC1CC(=O)N(c2ccc(C(=O)O)cc2)C1=O)Nc1ccc(Cl)cc1 (stereo not given) | 11.7µM* | -1.4 | -0.2% | 2.3% | 0.1% | 13.1
NS(=O)(=O)c1ccc(CCNC(=O)CCCC2=NS(=O)(=O)c3ccccc3N2)cc1 | 5.22µM* | -3.0 | 1.0% | 0.0% | 3.6% | -18.4
COc1ccc(/C=C/C(=O)O/N=C(\N)c2ccccn2)cc1OC | x | x | -3.1% | x | x | x
Cc1cc(C)c[n+](C(C)C(=O)c2ccc(-c3ccccc3)cc2)c1 (stereo not given) | 27.9% | -2.2 | -28.9% | 1.31µM* | 1.5% | -10.0
CCn1nc(C)c(/C=N/NC(=O)c2nc3nc(C)cc(C)n3n2)c1C | 21.7% | 0.1 | -0.3% | 8.7% | 4.6% | 14.6
CCC1(C)Cc2c(sc3nc(NC)n(C)c(=O)c23)CO1 (stereo not given) | u | 67.2* | -7.1% | u | -11.6% | 27.2
CCOc1cc(/C=N/N2CCOCC2)ccc1OCc1ccc(C(=O)OC)o1 | -16.3% | -6.5 | -0.4% | -18.7% | x | -3.8
O=C1c2ccccc2C(=O)N1CC(O)CNc1ccc(Br)cc1 (stereo not given) | u | -2.8 | -30.0% | 4.0% | 0.5% | -2.7
COCC(=O)Nc1ccc(-c2cn3cccnc3n2)cc1 | u | 26.7* | -11.1% | 65.0% | -12.5% | 36.3
CN(C)S(=O)(=O)c1cccc(C(=O)N=C2N=C3C=CC(Cl)=CN3Cc3ccccc32)c1 | u | 53.0* | -1.7% | u | 2.7% | 130.2*
COc1ccc(CCNC(=S)NCc2cccs2)cc1OC | 21.1% | -0.9 | -1.0% | u | 0.7% | -1.7
Cc1nn(C)cc1C(C(=O)NC1CCCCC1)N(Cc1ccc(F)cc1)C(=O)c1cnccn1 (stereo not given) | u | -3.5 | 6.0% | -0.4% | x | -17.9
COCC1CCN(Cc2nc(-c3ccc4c(c3)OCO4)no2)C1 (stereo not given) | -14.0% | 38.6* | 0.9% | 71.4% | 3.9% | 67.2*
COc1cc2c(cc1NC(=O)COc1ccccc1OC)oc1ccccc12 | 0.0% | 4.8 | -2.3% | 36.2% | 0.9% | 36.2
CCCn1nnc(NC(=S)NC(=O)c2ccccc2OC)n1 | x | x | 4.7% | x | x | x
O=C(CN1C(=O)NC2(CCCC2)C1=O)Nc1cc(Cl)ccc1N1CCCCC1 | 13.1µM* | -3.6 | 1.4% | u | -11.0% | -20.9
CN(C)c1ccc(C(=O)/C=C/c2ccc(Br)cc2)cc1 | 8.4% | 22.9* | 10.4% | 0.0% | 2.8% | 58.4*
O=C(Cn1cc(C(=O)C(F)(F)F)c2ccccc21)N1CCOCC1 | -14.3% | -7.2 | -0.3% | 10.9% | 6.9% | -16.4
O=C(c1ccc(CS(=O)(=O)c2ccc(Br)cc2)o1)N1CCCC1 | 7.38µM* | -2.0 | 4.3% | x | 7.0% | 23.4
CC(C)(C)OC(=O)N1CCC(CC2CC(c3cccc(Br)c3)=NO2)(C(=O)O)CC1 (stereo not given) | u | -1.0 | 3.5% | 19.5% | -38.5% | -1.3
CCOC(=O)[C@H]1[C@H]2COc3ccc(OC)cc3[C@@H]2N2C(=O)c3cc(OC)c(OC)cc3NC(=O)[C@@]12C | u | x | 1.2% | 11.7µM* | x | x
N#C/C(=C\c1c[nH]c2ccccc12)C(=O)NC1CC1 | 12.3% | 56.3* | -17.4% | 166.3% | -17.1% | 36.3*
CN(Cc1ccco1)C(=O)c1c[nH]c2ccc(S(=O)(=O)Nc3ccc4c(c3)OCCO4)cc2c1=O | 1.8% | 18.3* | 7.0% | -9.3% | 8.2% | -18.9
